Data: PubChem BioAssay
A number with no mark means an inactive call. How the calls were made is not given here.

Test system: Aerobactin synthetase IucA (Klebsiella pneumoniae, hypervirulent)
Experiment: biochemical IucA inhibition screen of LOPAC library by absorbance (AID 1346212);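 further: 100% = no compound wells and 0% = no enzyme wells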
Details: IucA enzyme assay, absorbance (OD) readout; stronger effect = lower value;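 tested at 8 µM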

SMILES	remaining activity
CC(C)NC[C@H](O)COc1cccc2ccccc12	92.7%
Nc1ncnc2c1ncn2C1CCCC1	120%
CC1=C(C)C(=O)C(CCCCC#CCCCC#CCO)=C(C)C1=O	118%
COc1cc2c(CCNC(C)=O)c[nH]c2cc1O	92.2%
c1ccc2c(c1)CC(N1CCN(c3cccc4c3OCCO4)CC1)C2	108%
COc1ccccc1CNCCCCCCNCCCCCCCCNCCCCCCNCc1ccccc1OC	91.3%
CCCCN1CCC(n2c(=O)[nH]c3ccccc32)CC1	110%
Nc1nccc2c1ncn2[C@@H]1O[C@H](CO)[C@@H](O)[C@H]1O	95.9%
OC[C@H]1O[C@@H](n2cnc3c(NCCc4ccccc4)ncnc32)[C@H](O)[C@@H]1O	92.7%
Nc1nc(Nc2ccccc2)nc2c1ncn2[C@@H]1O[C@H](CO)[C@@H](O)[C@H]1O	106%
C[C@H](NC(=O)/C(C#N)=C/c1ccc(O)c(O)c1)c1ccccc1	95.7%
N#C/C(=C\c1c[nH]c2ccccc12)C(=O)c1ccc(O)c(O)c1	97.5%
OCc1cc(C(O)CNCCCCCCOCCCCc2ccccc2)ccc1O (centres undefined)	122%
N[C@@H](Cc1ccc(O)c(I)c1)C(=O)O	121%
Nc1nc(Cl)nc2c1ncn2[C@@H]1O[C@H](COP(=O)(O)OP(=O)(O)OP(=O)(O)O)[C@H](O)C1O (some centres undefined)	104%
CC(C)COC(=O)OCN1C(=O)CN(CCN2CC(=O)N(COC(=O)OCC(C)C)C(=O)C2)CC1=O	96.8%
CC(=O)O[C@H]1C[C@@H]2CC[C@@H]3[C@H](CC[C@@]4(C)[C@H]3C[C@H]([N+]3(C)CCCCC3)[C@@H]4OC(C)=O)[C@@]2(C)C[C@@H]1[N+]1(C)CCCCC1	121%
NC(N)=NC(=O)c1nc(Cl)c(N2CCCCCC2)nc1N	120%
CCCCCCN(CCCCCC)C(=O)Cc1c(-c2ccc(F)cc2)[nH]c2ccccc12	97.1%
N#C/C(=C\c1ccc(O)c(O)c1)C(=O)NCCCc1ccccc1	103%

SMILES	remaining activity
N[C@H](C(=O)O)[C@H](O)C(=O)O	106%
C=C[C@@]1(C)CC(=O)[C@]2(O)[C@@]3(C)[C@@H](O)CCC(C)(C)[C@@H]3[C@H](O)[C@H](OC(C)=O)[C@@]2(C)O1	107%
CN1[C@@H]2CC[C@H]1CC(OC(=O)[C@H](CO)c1ccccc1)C2 (some centres undefined)	107%
c1ccc(C2CN3CCSC3=N2)cc1 (centres undefined)	92.5%
CC(C)Oc1cccnc1N(C)C1CCN(Cc2ccc(I)cc2)CC1	97.8%
CNCC[C@H](Oc1ccc(C(F)(F)F)cc1)c1ccccc1	93.6%
N[C@@H](CC(=O)O)C(=O)O	111%
NS(=O)(=O)c1cccc2c1c([N+](=O)[O-])cc1nc(O)c(O)nc12	106%
Nc1cc(=O)[nH]c(N)n1	126%
CN(C)CC[C@@H](c1ccc(Cl)cc1)c1ccccn1	117%
Cc1ccc(S(=O)(=O)N[C@@H](Cc2ccccc2)C(=O)CCl)cc1	107%
CCCCCCC(=O)OC1CC(C)(C)NC(C)(C)C1	109%
N[C@@H](COP(=O)(O)O)C(=O)O	124%
CN1CCc2c(cc(O)c(O)c2Cl)C(c2cccc(Cl)c2)C1 (centres undefined)	96.8%
CC(N)=NCCCC[C@@H](N)C(=O)O	124%
CC[N+](C)(C)c1cccc(O)c1	86.8%
[Li+]	102%
O=C(O)/C=C/C(O)c1ccc(Cl)cc1 (centres undefined)	120%
C[C@]12C=CC(=O)C=C1CC[C@H]1[C@@H]3C[C@@H](O)[C@](O)(C(=O)CO)[C@@]3(C)C[C@H](O)[C@@]12F	110%
